PI5P4K alpha inh – PI5P4K alpha (human) kinase inhibition | P48426 | max response, % | AID 652105 | 330,000 compounds, 1.2% hits | PI5P4Kalpha enzyme, ADP-Glo luminescence, 60 min; active compounds read low; active means max response of -50% or lower; inconclusive means between -30% and -50%; inactive means -30% or higher; further: value at the top dose of about 77 µM; on the % scale 0 is the no-effect control and ±100 the full control effect
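PI5P4Kalpha ADP-Glo assay; 5 microM ATP final; 60 min RT reaction; HEPES pH 7.4/EGTA/CHAPS, 5% DMSO; controls lacking substrate or enzyme; luminescent end-point.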
G9a inh – G9a (human) methyltransferase inhibition; Q96KQ7; G9a H3K9 monomethylation, AlphaScreen, 2 h; Potency, µM (highest dose often 102 µM), without a hit: top-dose activity, negative = inhibition, most hits filed as inhibitors; 350,000 compounds, 8.8% hits; further: potency means the concentration at half of the fitted maximal effect; on the % scale 0 is the no-effect control and ±100 the full control effect; nearly all actives have a fitted effect of over 75% in size
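Enzyme 20 nM + cpd, 15 min RT; add b-H3K9 pep 500 nM / SAM 20 uM; 2 h RT; anti-H3K9me1 Ab 0.5 ug/mL + SA donor / anti-rabbit acceptor beads 20 ug/mL each, 10 min; AlphaScreen read.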
HP1b binding inh – inhibitors of HP1-beta chromodomain binding to methylated histone tails | AlphaScreen HP1-beta / biotin-H3K9me3 peptide binding | P83916 | AID 540317 | Potency, µM (highest dose often 114 µM), inactives show top-dose activity change, negative = inhibition, actives largely listed as inhibitors | 390,000 compounds, 0.56% hits; further: potency means the concentration at half of the fitted maximal effect; nearly all actives have a fitted effect of over 70% in size
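AlphaScreen: HP1-beta (50 nM) preformed 30 min with biotin-H3(1-18)K9me3 peptide (50 nM) in PBS pH 7.4, 0.01% Tween-20. Compound added for 30 min at RT, then streptavidin donor/nickel chelate acceptor beads (10 ug/mL) for 30 min.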
PLK1 PBD inh – blocks phosphopeptide binding to human PLK1 polo-box domain; 360,000 compounds, 2.8% hits; Plk1 PBD binding of FITC phosphopeptide, fluorescence polarization; P53350; Potency, µM, for the others: max response, negative = inhibition, most hits filed as inhibitors; AID 720504; further: potency means the concentration at half of the fitted maximal effect; series mostly up to about 57 µM; on the % scale 0 is the no-effect control and ±100 the full control effect; nearly all actives have a fitted effect of over 65% in size
JMJD2A Tudor inh – blocks the human JMJD2A Tudor domain; AlphaScreen JMJD2A-Tudor / H3K4me3 peptide binding; 390,000 compounds, 4.4% hits; AID 504339; Potency, µM (top dose mostly 114 µM), for inactives: at the highest dose activity change, negative = inhibition, usual class: inhibitors; further: potency means the concentration at half of the fitted maximal effect; on the % scale 0 is the no-effect control and ±100 the full control effect; nearly all actives have a fitted effect of over 50% in size
Target sequence (O75164 whole entry, looked up, the tested form may be a part): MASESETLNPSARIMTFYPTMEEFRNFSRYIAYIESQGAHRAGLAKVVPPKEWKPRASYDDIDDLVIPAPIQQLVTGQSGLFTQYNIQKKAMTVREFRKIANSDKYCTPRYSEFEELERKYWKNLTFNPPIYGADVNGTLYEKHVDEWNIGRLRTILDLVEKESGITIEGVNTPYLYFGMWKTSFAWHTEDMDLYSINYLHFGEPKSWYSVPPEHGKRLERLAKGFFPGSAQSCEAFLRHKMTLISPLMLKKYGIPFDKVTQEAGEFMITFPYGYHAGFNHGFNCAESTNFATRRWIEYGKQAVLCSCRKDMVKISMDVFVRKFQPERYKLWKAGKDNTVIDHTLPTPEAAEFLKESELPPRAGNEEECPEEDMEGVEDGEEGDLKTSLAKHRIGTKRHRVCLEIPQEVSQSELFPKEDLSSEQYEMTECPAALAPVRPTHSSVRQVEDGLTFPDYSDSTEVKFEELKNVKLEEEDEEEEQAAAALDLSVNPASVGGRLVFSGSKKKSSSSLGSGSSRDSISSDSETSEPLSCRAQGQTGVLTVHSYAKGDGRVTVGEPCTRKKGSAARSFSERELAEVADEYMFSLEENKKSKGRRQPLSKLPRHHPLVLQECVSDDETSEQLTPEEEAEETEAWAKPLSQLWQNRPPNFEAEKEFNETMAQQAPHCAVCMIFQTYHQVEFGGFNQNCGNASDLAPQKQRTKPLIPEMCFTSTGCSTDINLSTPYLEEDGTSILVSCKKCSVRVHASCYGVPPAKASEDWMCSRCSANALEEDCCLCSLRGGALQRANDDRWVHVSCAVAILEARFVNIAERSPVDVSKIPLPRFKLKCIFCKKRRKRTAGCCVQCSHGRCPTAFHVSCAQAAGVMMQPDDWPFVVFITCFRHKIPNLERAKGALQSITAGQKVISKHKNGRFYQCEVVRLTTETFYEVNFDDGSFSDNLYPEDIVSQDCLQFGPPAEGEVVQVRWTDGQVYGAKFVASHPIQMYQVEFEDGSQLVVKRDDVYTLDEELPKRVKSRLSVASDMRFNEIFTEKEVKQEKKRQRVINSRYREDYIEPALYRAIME
BAZ2B inh – BAZ2B (human) inhibition; Potency, µM (doses to about 114 µM), inactives show top-dose activity change, negative = inhibition, most hits filed as inhibitors; Q9UIF8; AID 504333; AlphaScreen BAZ2B-H3K14Ac peptide displacement; 360,000 compounds, 4.4% hits; further: potency means the concentration at half of the fitted maximal effect; on the % scale 0 is the no-effect control and ±100 the full control effect; nearly all actives have a fitted effect of over 60% in size
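Inhibition is scored as reduced AlphaScreen emission. The BAZ2B/b-H3(5-23)K14Ac complex (50 nM each) in PBS pH 7.4, 0.01% Tween-20 meets compound (up to 110 uM) for 30 min at RT before bead addition.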
An asterisk follows results filed as active; ? = inconclusive; / = no result shown; [ ] = dose if it differs, or a comment. Most compounds without a hit are left out; they make up all but 12% or so of the library. Unless noted, the call rests on the fitted dose curve; in most records, active means well fitted curve in the direction sought with a large enough effect; inconclusive means small, poorly fitted or top-dose-only effect, or another doubt; inactive means no such curve, though single readings can be large; an effect the other way counts as inactive or inconclusive.

SMILES	PI5P4K alpha inh	G9a inh	HP1b binding inh	PLK1 PBD inh	JMJD2A Tudor inh	BAZ2B inh
COc1cc(-c2nc3ccc4ccccc4c3c3c2CCC3)cc(OC)c1OC	-2	28%[12.7 µM]	43%	0%	-7%	-4%
O=C(NCc1ccc2c(c1)OCO2)c1ccc(N2CCCCCC2)c([N+](=O)[O-])c1	-4	35µM*	?	-4%	?	?
O=C(O)c1ccc(Cl)cc1Nc1nc2cc(Cl)ccc2o1	-17	-43%	-3%	19µM*	-23%	-4%
CC(C)OC(=O)c1cn(-c2ccccc2)nc1-c1ccco1	?	7.9µM*	17%	?	-16%	-9%
N=C1S/C(=C\c2ccc(-c3cccc(Cl)c3)o2)C(=O)N1c1nccs1	-63*	3.5µM*	-15%	?	?	-31%
CCC(=O)N1CCc2cc(CNC(=O)C(CC)c3ccccc3)ccc21 (stereo not drawn)	/	-2%[59 µM]	30%	/	-10%	2%
COc1ccc(Nc2ncc(C(=O)Nc3cccc(Cl)c3)c3ccccc23)cc1	/	-4%[59 µM]	6%	/	79µM*	79µM*
Cc1ccccc1-n1c(SCc2c(C)noc2C)nnc1-c1ccncc1	/	-24%[12.7 µM]	19%	-2%	-3%	9%
O=C(/C(=N/O)c1ccccc1)c1ccccc1	0	/	9%	-4%	-15%	/
O=C(NC1CCCCC1)Oc1cccc2ccccc12	-4	3%	?	24µM*	?	-4%
COCCn1nnnc1C(c1cccc(OC)c1OC)N1CCN(C(=O)c2ccco2)CC1 (stereo not drawn)	0	50µM*	29%	3%	-10%	-18%
COc1ccnc(CSC(N)=Nc2ccccc2C(F)(F)F)c1	1	-36%[59 µM]	40%	-10%	-6%	-3%
CCOC(=O)c1c(C)oc2nc(C)nc(NCc3ccc(OC)cc3)c12	/	-3%[59 µM]	31%	/	11%	3%[57.1 µM]
CN(C)c1ccc(N=Nc2ccccc2C(=O)OCC(=O)N2CCCCCC2)cc1	-4	8.9µM*	18µM*	32%	28µM*	13µM*
CCOC(=O)C1CCN(CCC(=O)Nc2ccccc2OC)CC1	/	?	22%	/	-5%	-12%
Cc1ccc(CN2CCN(C3CCN(C(=O)Nc4ccc(C)cc4Cl)CC3)C(=O)C2=O)cc1	/	2%[59 µM]	21%	/	-11%	-6%
Cc1cc(OCc2cc(C(=O)N(C)CCCN3CCOCC3)no2)cc(C)c1Cl	2	-3%	19%	?	89µM*	-18%
COc1ccc(OC)c(NC(=O)CSc2nnc(C3CCCCC3)o2)c1	-3	4%	4%	24µM*	-22%	-16%
Cc1c(Cl)cccc1NC(=O)NCc1ccccn1	-10	95%	33%	-10%	-8%	-2%
CCc1ccc(-c2cc3c(N4CCN(c5ccccc5)CC4)nccn3n2)cc1	/	?	-6%	/	?	?
CCOC(=O)c1ccc(NC(=O)CCCn2nc(C)c3sc4ccccc4c3c2=O)cc1	/	-10%[59 µM]	60%	/	-10%	-34%
CCOc1ccc(C2=CC(c3cc(Br)ccc3F)n3ncnc3N2)cc1Cl (stereo not drawn)	/	-34%[59 µM]	24%	/	-23%	-10%
O=C(O)c1ccc(N/N=C/c2cn(Cc3ccccc3F)c3ccccc23)cc1	-2	2%[12.7 µM]	-16%	30µM*	56µM*	40µM*
Cc1[nH]c2ccccc2c1SCc1n[nH]c(=S)n1C	-10	4µM*	15%	-15%	10µM*	-15%
CCC(C(=O)Nc1ccon1)c1ccccc1 (stereo not drawn)	-2	15%	45%	-9%	-5%	-3%
SMILES	PI5P4K alpha inh	G9a inh	HP1b binding inh	PLK1 PBD inh	JMJD2A Tudor inh	BAZ2B inh
Cc1cc(C)n2ncc(C(=O)NC(C)C)c2n1	/	/	/	/	-16%	/
COc1ccc(NS(=O)(=O)c2ccc(N3CCOCC3)c(NC(=O)C(C)C)c2)cc1	3	-1%	23%	-1%	-4%	/
Cc1ccc(O)c(C2=NNC(O)(C(F)(F)F)C2)c1 (stereo not drawn)	22	56µM*	23%	-3%	-13%	11%
CCOc1ccc(-n2c(=S)sc3c(=O)n(-c4ccccc4)c(SCC(=O)O)nc32)cc1	-18	-13%	17%	-25%	-4%	2%
O=C1NNC(c2ccccc2)=N/C1=C\c1ccccc1Cl	-3	/	19%	-10%	-32%	-18%
CCOc1cc(C(=O)Nc2cccc3cccnc23)cc(OCC)c1OCC	/	84%[59 µM]	119%	/	65%	70%
O=C(Nc1ccc(Cl)cc1)C1CCCN(S(=O)(=O)c2ccc3[nH]c(=O)ccc3c2)C1 (stereo not drawn)	/	8%[59 µM]	77%	/	-4%	4%
Fc1ccc(-c2nc3ccc(Br)cn3c2Cc2ccsc2)cc1	-29	/	/	-1%	/	/
CCOC(=O)c1ccc(NC2c3ccccc3C(=O)N2c2ccccn2)cc1 (stereo not drawn)	-6	50µM*	15%	-24%	-18%	-1%
Cc1cccc(C)c1NC(=O)c1csc([C@@H]2O[C@H](CO)[C@H](O)[C@H](O)[C@H]2O)n1	-5	/	/	4%	/	/
COc1ccc(-n2c(SCC(=O)NCc3ccco3)nc3sc4c(c3c2=O)CCN(C)C4)cc1	-5	79µM*	-2%	?	-24%	-29%
COc1ccc(N2C(=O)C(Cl)=C(NCc3ccccc3)C2=O)cc1	9	45µM*	21%	-15%	-24%[11.4 µM]	-35%
Cc1cccc(C(=O)Nc2cc3c(cc2N2CCOCC2)n(C)c(=O)n3C)c1	/	-2%[59 µM]	6%	/	-7%	-32%
COc1ccc(-c2cn3c(C)c(C(=O)Nc4cccc(C)n4)sc3n2)cc1	/	10µM*	4%	-12%	-21%	-9%
O=c1oc2ccc3ccccc3c2cc1-c1nc2c(s1)CCc1ccccc1-2	/	/	48%[57 µM]	/	50%[57.1 µM]	/
Cc1cc(C(=O)COC(=O)/C=C/c2cccc(Br)c2)c(C)n1C	10	45µM*	?	-2%	-27%	?
C=CCN(C(=O)c1oc2c(Cl)cc(C)cc2c1C)C1CCS(=O)(=O)C1 (stereo not drawn)	-1	18%[0.0925 µM]	19%	-16%	-16%	-6%
CNc1ncnc2ccc(-c3ccccc3C#N)cc12	/	9%[0.501 µM]	/	/	/	/
CCN1CCN(CC(=O)c2ccc(OC)cc2)CC1	1	45µM*	59%	-8%	-9%	-5%
CN1CCN(C(=O)Nc2cccc3ccccc23)CC1	/	?	7%	-11%	-7%	3%

Screening data: PubChem, National Center for Advancing Translational Sciences (NCATS)
